This is an account of results in PMC7862700, “An all-to-all approach to the identification of sequence-specific readers for epigenetic DNA modifications on cytosine”.

Experiment in all cases: DAPPL (digital affinity profiling via proximity ligation, sequencing); 10 mM Tris-HCl pH 7.5, 50 mM NaCl, 1 mM DTT, 4% glycerol, room temperature, 30 min; GST-TFs on glutathione beads, 16-mer random dsDNA library, 0.1% formaldehyde crosslink after washing; high values mean tight binding
Assay [1] concerns the target T1, FLI1 (Homo sapiens, UniProt Q01543 1-452).
T1 sequence: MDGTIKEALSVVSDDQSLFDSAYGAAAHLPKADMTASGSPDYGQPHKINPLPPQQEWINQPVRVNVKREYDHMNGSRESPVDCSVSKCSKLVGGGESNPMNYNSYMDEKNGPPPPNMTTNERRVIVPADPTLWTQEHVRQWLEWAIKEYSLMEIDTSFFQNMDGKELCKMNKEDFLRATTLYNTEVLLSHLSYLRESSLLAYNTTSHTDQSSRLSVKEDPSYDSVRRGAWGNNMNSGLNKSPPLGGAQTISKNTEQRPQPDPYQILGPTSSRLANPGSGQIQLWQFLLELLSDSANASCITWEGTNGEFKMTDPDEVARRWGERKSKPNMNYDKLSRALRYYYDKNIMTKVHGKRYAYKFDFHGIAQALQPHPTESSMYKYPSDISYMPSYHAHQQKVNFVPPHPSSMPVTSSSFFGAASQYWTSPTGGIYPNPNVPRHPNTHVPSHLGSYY
Particulars: protein: recombinant; tags: N-terminal GST; dsDNA, one strand shown. The gist of the method:
(§1)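 Human transcription factors were made in yeast as GST fusions, captured on glutathione beads and barcoded with DNA. With a tag-only sample included, the pool was incubated with 200 nmole of a random double-stranded 16-mer DNA library in Tris/NaCl/DTT/glycerol buffer at room temperature for 30 min, then crosslinked with 0.1% formaldehyde after washing, ligated by proximity, amplified and sequenced. For binding signal, each hexamer's read frequency for a factor is divided by its frequency for the tag-only sample.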

Assay [2] has as its target T2, ELK1 (Homo sapiens, UniProt P19419 1-428).
T2 sequence: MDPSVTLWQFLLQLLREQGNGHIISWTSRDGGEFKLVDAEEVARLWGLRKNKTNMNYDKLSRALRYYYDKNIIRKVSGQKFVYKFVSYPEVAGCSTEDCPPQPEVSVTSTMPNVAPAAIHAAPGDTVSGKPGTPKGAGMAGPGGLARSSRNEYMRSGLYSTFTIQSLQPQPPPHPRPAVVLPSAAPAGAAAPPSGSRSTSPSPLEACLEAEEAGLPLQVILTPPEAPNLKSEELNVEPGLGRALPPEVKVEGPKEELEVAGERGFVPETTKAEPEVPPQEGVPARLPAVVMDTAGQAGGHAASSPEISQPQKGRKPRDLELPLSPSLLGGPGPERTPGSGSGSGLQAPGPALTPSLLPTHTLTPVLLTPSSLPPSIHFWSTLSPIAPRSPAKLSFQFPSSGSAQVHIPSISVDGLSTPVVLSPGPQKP
Particulars: protein: recombinant; tags: N-terminal GST; dsDNA, one strand shown. The method, boiled down: as §1

Assay [3] addresses T3, GABPA (Homo sapiens, UniProt Q06546 1-454).
T3 sequence: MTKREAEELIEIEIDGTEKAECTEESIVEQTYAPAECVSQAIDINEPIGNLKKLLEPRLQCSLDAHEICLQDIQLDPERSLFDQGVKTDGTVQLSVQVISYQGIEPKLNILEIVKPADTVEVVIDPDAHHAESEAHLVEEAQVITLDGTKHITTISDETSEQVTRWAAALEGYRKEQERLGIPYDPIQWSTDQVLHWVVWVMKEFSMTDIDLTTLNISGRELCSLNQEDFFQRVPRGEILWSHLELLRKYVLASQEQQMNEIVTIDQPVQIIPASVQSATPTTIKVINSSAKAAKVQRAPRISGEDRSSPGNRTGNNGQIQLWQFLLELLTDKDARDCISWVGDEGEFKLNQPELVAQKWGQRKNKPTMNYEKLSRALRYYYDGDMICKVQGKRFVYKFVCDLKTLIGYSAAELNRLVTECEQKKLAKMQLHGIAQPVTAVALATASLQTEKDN
Particulars: protein: recombinant; tags: N-terminal GST; dsDNA, one strand shown. The gist of the method: as §1

For assay [4], the target named is T4, ERG (Homo sapiens, UniProt P11308 1-479).
T4 sequence: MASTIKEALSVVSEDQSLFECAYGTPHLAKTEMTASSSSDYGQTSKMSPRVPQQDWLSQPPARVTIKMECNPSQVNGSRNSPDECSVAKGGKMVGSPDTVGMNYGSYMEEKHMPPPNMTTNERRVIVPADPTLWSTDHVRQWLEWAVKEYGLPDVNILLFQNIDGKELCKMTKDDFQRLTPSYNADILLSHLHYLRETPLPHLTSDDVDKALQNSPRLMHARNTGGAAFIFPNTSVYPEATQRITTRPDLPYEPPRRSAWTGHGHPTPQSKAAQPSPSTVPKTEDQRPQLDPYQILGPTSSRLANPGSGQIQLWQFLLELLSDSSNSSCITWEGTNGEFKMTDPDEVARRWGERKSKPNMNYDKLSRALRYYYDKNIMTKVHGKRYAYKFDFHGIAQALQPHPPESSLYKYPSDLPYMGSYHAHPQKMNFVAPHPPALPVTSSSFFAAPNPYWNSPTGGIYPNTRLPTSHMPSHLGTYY
As to conditions: protein: recombinant; tags: N-terminal GST; dsDNA, one strand shown. The method, boiled down: as §1

Assay [5] concerns the target ELF1 (Homo sapiens, UniProt P32519 1-619). Particulars: protein: recombinant; tags: N-terminal GST; dsDNA, one strand shown. The gist of the method:
as §1

Assay [6] concerns the target T5, EHF (Homo sapiens, UniProt Q9NZC4 1-300).
T5 sequence: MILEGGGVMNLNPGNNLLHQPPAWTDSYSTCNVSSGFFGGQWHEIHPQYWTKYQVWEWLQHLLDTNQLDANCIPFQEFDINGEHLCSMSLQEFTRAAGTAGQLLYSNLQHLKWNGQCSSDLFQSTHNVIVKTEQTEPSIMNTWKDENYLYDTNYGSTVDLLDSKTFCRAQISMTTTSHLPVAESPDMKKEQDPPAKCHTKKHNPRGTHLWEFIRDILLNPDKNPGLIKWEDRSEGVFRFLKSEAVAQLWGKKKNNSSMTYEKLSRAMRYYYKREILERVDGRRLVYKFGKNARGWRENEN
As to conditions: protein: recombinant; tags: N-terminal GST; dsDNA, one strand shown. The method, boiled down: as §1

Assay [7] deals with SPI1 (Homo sapiens, UniProt P17947 1-270). Particulars: protein: recombinant; tags: N-terminal GST; dsDNA, one strand shown. The gist of the method: as §1
For assay [8], the target named is SPIB (Homo sapiens, UniProt Q01892 1-262). Particulars: protein: recombinant; tags: N-terminal GST; dsDNA, one strand shown. The method, boiled down:
as §1

Assay [9] addresses T6, ELK3 (Homo sapiens, UniProt P41970 1-407).
T6 sequence: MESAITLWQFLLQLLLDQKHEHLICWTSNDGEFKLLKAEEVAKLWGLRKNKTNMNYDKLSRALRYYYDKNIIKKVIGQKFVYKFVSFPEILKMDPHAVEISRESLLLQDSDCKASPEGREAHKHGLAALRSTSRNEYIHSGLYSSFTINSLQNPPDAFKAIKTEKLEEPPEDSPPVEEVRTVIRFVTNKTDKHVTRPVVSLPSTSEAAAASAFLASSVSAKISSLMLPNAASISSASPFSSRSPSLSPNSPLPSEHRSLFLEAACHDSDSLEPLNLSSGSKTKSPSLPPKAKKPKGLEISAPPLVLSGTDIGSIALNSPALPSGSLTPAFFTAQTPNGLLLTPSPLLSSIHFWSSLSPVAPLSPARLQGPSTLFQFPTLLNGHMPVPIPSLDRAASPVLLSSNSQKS
As to conditions: protein: recombinant; tags: N-terminal GST; dsDNA, one strand shown. The method, boiled down:
as §1

Assay [10] concerns the target T7, FEV (Homo sapiens, UniProt Q99581 1-238).
T7 sequence: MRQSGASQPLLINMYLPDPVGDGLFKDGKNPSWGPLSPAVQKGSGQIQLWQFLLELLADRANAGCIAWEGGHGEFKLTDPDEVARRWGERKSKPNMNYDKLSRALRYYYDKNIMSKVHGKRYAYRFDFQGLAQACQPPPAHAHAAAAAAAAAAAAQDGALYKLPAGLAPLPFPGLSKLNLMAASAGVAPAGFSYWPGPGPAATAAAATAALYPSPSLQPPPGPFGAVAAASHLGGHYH
As to conditions: protein: recombinant; tags: N-terminal GST; dsDNA, one strand shown. The gist of the method:
as §1

The target in assay [11] is ETV5 (Homo sapiens, UniProt P41161 1-510). As to conditions: protein: recombinant; tags: N-terminal GST; dsDNA, one strand shown. The method, boiled down: as §1
Assay [12] deals with HSF1 (Homo sapiens, UniProt Q00613 1-529). Particulars: protein: recombinant; tags: N-terminal GST; chain copies: 3; dsDNA, one strand shown. The gist of the method: as §1
Assay [13] concerns the target T8, SPIC (Homo sapiens, UniProt Q8N5J4 1-248).
T8 sequence: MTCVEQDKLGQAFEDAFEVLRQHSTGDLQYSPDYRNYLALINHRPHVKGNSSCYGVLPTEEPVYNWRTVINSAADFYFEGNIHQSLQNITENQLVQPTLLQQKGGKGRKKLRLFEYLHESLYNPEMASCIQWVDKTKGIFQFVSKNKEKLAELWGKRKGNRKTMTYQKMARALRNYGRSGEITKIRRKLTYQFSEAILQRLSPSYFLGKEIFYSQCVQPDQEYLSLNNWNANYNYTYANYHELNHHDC
Particulars: protein: recombinant; tags: N-terminal GST; dsDNA, one strand shown. The gist of the method:
as §1

For assay [14], the target named is ELF4 (Homo sapiens, UniProt Q99607 1-663). As to conditions: protein: recombinant; tags: N-terminal GST; dsDNA, one strand shown. The gist of the method:
as §1

For assay [15], the target named is T9, ELK4 (Homo sapiens, UniProt P28324-2 1-405).
T9 sequence: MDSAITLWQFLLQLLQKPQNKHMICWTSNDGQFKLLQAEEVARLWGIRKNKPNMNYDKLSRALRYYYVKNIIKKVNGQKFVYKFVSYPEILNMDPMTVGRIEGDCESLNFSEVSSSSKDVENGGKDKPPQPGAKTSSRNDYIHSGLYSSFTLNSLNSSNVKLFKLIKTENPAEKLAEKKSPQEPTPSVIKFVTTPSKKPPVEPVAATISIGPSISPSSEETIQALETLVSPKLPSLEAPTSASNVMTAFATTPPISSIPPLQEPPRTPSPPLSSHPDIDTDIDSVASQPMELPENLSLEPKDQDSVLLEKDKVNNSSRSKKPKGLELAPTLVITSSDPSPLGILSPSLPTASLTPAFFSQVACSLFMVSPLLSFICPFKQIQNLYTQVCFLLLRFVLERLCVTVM
Particulars: protein: recombinant; tags: N-terminal GST; dsDNA, one strand shown. The gist of the method:
as §1

For assay [16], the target named is T10, ETV2 (Homo sapiens, UniProt O00321 1-342).
T10 sequence: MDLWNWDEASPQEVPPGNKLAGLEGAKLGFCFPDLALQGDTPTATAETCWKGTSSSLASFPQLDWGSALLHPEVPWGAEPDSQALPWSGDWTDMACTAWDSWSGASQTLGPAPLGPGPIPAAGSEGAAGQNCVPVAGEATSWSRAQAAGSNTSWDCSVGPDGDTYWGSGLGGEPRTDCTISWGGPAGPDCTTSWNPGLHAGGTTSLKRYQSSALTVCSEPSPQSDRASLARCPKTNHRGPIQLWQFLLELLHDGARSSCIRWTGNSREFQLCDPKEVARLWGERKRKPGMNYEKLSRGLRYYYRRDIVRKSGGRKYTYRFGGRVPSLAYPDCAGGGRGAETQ
Particulars: protein: recombinant; tags: N-terminal GST; dsDNA, one strand shown. The gist of the method:
as §1

Assay [17] has as its target T11, ELF3 (Homo sapiens, UniProt P78545 1-371).
T11 sequence: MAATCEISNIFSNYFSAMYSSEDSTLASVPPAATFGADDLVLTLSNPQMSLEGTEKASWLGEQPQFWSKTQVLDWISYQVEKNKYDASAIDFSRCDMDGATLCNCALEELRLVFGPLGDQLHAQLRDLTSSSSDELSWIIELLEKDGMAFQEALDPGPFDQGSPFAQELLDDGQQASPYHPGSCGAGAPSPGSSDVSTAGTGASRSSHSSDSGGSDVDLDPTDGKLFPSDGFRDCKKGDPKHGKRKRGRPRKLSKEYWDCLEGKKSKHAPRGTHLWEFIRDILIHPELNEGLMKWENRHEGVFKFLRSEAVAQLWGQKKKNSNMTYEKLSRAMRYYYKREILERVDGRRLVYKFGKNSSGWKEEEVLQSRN
Particulars: protein: recombinant; tags: N-terminal GST; dsDNA, one strand shown. The method, boiled down:
as §1

The target in assay [18] is ETV1 (Homo sapiens, UniProt P50549 1-477). As to conditions: protein: recombinant; tags: N-terminal GST; dsDNA, one strand shown. The gist of the method: as §1
ETV1, sequence (P50549 whole entry): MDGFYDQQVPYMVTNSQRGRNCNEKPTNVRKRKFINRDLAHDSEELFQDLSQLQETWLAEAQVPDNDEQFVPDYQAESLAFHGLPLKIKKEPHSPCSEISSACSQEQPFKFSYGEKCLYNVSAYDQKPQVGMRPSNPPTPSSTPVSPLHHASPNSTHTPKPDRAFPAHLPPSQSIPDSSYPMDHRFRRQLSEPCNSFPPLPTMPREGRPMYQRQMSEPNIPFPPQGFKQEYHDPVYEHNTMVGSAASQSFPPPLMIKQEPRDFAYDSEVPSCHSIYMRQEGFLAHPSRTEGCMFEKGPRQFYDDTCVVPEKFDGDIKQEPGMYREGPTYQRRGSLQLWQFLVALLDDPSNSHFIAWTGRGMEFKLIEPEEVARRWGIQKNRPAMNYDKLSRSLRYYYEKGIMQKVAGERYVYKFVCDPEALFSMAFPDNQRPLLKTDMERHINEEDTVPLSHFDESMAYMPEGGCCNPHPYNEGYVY

ELF4, sequence (Q99607 whole entry): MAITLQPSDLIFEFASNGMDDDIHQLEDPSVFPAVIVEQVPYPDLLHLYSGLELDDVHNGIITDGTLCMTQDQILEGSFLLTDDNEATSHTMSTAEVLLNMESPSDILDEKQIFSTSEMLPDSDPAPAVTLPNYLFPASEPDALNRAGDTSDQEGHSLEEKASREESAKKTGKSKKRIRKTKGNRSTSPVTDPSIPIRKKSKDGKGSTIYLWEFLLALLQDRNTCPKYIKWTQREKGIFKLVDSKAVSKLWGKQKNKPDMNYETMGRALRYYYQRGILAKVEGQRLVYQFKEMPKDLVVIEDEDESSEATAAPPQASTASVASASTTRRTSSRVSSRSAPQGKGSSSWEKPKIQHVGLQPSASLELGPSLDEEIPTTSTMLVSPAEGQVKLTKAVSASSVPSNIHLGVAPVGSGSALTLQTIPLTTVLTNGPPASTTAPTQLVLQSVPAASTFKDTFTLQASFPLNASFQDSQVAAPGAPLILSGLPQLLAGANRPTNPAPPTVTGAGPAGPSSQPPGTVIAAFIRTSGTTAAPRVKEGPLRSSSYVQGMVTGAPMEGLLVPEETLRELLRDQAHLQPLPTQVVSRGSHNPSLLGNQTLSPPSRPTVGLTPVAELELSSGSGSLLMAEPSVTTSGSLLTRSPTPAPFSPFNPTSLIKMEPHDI
HSF1, sequence (Q00613 whole entry): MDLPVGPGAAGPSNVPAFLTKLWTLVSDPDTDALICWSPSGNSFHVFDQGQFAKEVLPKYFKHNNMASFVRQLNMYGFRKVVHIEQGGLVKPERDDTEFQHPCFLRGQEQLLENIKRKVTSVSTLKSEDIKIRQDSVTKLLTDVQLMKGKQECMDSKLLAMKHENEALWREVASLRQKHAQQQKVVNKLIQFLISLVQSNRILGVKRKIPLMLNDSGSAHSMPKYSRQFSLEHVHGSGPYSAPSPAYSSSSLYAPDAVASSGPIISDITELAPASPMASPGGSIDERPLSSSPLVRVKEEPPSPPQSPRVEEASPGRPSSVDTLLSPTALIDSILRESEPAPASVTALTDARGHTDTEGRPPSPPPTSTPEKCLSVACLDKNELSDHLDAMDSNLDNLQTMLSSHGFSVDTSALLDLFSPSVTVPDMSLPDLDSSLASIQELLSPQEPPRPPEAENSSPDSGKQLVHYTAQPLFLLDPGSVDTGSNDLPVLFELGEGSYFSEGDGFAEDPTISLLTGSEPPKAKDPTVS
ELF1, sequence (P32519 whole entry): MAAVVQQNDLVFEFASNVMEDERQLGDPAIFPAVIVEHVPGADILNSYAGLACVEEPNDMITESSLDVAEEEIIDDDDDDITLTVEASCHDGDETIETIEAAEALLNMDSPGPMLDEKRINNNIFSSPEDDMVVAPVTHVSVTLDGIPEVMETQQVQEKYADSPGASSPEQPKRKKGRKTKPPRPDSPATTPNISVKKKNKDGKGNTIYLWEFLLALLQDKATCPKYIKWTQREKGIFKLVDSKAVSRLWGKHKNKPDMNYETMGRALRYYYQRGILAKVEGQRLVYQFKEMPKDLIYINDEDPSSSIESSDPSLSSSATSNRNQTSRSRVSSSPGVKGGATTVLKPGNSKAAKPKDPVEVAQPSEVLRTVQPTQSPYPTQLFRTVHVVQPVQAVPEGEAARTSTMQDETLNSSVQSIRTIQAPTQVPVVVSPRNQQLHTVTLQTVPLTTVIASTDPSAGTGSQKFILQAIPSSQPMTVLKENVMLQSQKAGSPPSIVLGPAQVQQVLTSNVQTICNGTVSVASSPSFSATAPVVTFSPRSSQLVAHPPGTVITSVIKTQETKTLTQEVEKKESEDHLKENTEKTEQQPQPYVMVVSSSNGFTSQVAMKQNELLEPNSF
SPIB, sequence (Q01892 whole entry): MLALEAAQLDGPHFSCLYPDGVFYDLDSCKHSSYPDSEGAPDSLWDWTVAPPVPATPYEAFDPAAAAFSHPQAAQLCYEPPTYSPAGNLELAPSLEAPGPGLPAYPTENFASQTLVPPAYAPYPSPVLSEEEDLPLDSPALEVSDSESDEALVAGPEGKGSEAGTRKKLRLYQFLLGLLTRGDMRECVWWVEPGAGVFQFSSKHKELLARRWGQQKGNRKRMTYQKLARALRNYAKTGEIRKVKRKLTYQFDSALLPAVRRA
ETV5, sequence (P41161 whole entry): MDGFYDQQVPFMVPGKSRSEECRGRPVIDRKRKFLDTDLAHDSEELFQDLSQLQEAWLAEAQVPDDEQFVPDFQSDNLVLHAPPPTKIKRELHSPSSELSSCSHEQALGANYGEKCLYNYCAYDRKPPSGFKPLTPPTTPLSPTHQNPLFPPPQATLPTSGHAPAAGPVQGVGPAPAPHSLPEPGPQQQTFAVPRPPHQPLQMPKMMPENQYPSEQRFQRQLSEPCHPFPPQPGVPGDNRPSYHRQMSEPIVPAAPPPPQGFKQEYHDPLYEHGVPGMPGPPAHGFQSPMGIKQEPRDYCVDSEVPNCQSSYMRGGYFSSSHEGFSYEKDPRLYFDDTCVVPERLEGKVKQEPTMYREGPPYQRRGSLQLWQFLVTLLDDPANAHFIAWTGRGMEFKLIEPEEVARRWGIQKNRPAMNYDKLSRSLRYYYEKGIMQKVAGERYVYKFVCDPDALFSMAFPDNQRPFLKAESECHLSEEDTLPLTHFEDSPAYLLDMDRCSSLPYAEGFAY

As to CACGCG, the binding signal in assay [1] was 1.32 fold enrichment (6-mer frequency, TF over GST control); in [2] it was 1.15 fold enrichment (6-mer frequency, TF over GST control); in [3], 1.23 fold enrichment (6-mer frequency, TF over GST control); in [4] it was 1.18 fold enrichment (6-mer frequency, TF over GST control); in [5], 1.23 fold enrichment (6-mer frequency, TF over GST control); in assay [6], 1.2 fold enrichment (6-mer frequency, TF over GST control). The binding signal in [7] is 1.08 fold enrichment (6-mer frequency, TF over GST control); in assay [8], 1.2 fold enrichment (6-mer frequency, TF over GST control); in assay [9] it was 1.14 fold enrichment (6-mer frequency, TF over GST control); in [10] it was 1.16 fold enrichment (6-mer frequency, TF over GST control); in assay [11], 1.04 fold enrichment (6-mer frequency, TF over GST control); in assay [12], 1.1 fold enrichment (6-mer frequency, TF over GST control). The binding signal in [13] was 1.29 fold enrichment (6-mer frequency, TF over GST control); in assay [14] it was 1.2 fold enrichment (6-mer frequency, TF over GST control); in assay [15], 1.24 fold enrichment (6-mer frequency, TF over GST control); in assay [16], 1.18 fold enrichment (6-mer frequency, TF over GST control); in assay [17] it was 1.08 fold enrichment (6-mer frequency, TF over GST control); in assay [18], 1.09 fold enrichment (6-mer frequency, TF over GST control).
